Growth inhibition data for 21 compounds are collected here from PubChem BioAssay (NCI).

This is part of a sample that, as a whole, favours compounds with a hit. Of some 79,000 tested, about 15% had one in any assay. Unmarked numbers belong to inactive results. Activity calls are given as the source filed them. Rule as the data show it: active = growth inhibition above about 70%; inactive = the rest.

The nature of experiment [1]: NCI Yeast Anticancer Drug Screen. Data for the rad50 strain (AID 155).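 Also: 0% = growth of vehicle-only cultures of the same strain.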 The following applies: S. cerevisiae rad50 strain growth inhibition; at 50.0 µM; hits give high values. Summed up: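 Genetically altered yeast (DNA repair pathway); compound treatment; growth inhibition vs vehicle ctrl.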
Experiment [2] is described as follows: NCI Yeast Anticancer Drug Screen. Data for the mec2-1 strain (AID 157). The following applies: S. cerevisiae mec2-1 strain, at 50.0 µM, hits give high values. Summed up: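 Cells of the genetically defined mec2-1 yeast strain are incubated with test compound. Inhibition of growth is calculated against vehicle-treated controls.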
Experiment [3] in a line: NCI Yeast Anticancer Drug Screen. Data for the sgs1 mgt1 strain (AID 161).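 Also: 0% = growth of cultures given vehicle only.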 The following applies: S. cerevisiae sgs1 mgt1 strain, at 50.0 µM, hits give high values. Summed up: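 Genetically altered yeast, compound exposure, growth inhibition relative to vehicle.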
Experiment [4] in a line: NCI Yeast Anticancer Drug Screen. Data for the cln2 rad14 strain (AID 165).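 Also: 0% = growth equal to vehicle treated cultures.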 The following applies: S. cerevisiae cln2 rad14 strain, at 50.0 µM, hits give high values. Put shortly: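 The screen exposed genetically defined yeast (cln2 rad14) to test compounds and scored growth inhibition relative to vehicle-treated controls.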
A short description of experiment [5]: NCI Yeast Anticancer Drug Screen. Data for the bub3 strain (AID 167). The note with it: S. cerevisiae bub3 mutant strain, at 50.0 µM, hits give high values. Summed up: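 Yeast carrying a defined mutation is treated with each compound, and growth is compared with that of vehicle-exposed cells to give inhibition.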
Experiment [6] in a line: NCI Yeast Anticancer Drug Screen. Data for the mlh1 rad18 strain (AID 175). The following applies: S. cerevisiae mlh1 rad18 strain growth inhibition; at 50.0 µM; hits give high values. Put shortly: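 Compound-treated yeast growth, normalised to vehicle controls. Strain bears defined DNA repair mutations.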

For the compound `CN(C)c1ccc(C=C(c2ccc(N)cc2)c2ccc(N)cc2)cc1`, the growth inhibition was 9.25% in experiment [1]; -1.05% in experiment [2]; 24.3% in experiment [3]; -0.6% in experiment [4]; 52.4% in experiment [5]; 20.6% in experiment [6].
As for `Nc1nc(SCC(=O)O)[nH]c(=O)c1NS(=O)(=O)c1ccccc1[N+](=O)[O-]`, the growth inhibition in experiment [1] was 21.4%; in experiment [2], -4.1%; in experiment [3] it was -2.4%; in experiment [4], 23.1%; in experiment [5] it was 2.75%; in experiment [6], 5.6%.
For `NC(=O)N1CCCCC1`, the growth inhibition is 7.2% in experiment [1]; -6.6% in experiment [2]; 24.4% in experiment [3]; 7.2% in experiment [4]; 13.9% in experiment [5]; 4.65% in experiment [6].
In the case of `CCCCCOP(=O)(Cc1ccc(Cl)cc1)OCCCCC`, the growth inhibition was 99.6% (active) in experiment [1]; 99.7% (active) in experiment [2]; 99.5% (active) in experiment [3]; 99.5% (active) in experiment [4]; 99.4% (active) in experiment [5]; 99.5% (active) in experiment [6].
Regarding `COc1cc(C(=O)NC2CCc3cc(OC)c(OC)c(OC)c3-c3ccc(OC)c(=O)cc32)cc(OC)c1OC` (stereo unspecified), the growth inhibition in experiment [1] is 26.4%; in experiment [2] it was -9.65%; in experiment [3], 3%; in experiment [4], 12.2%; in experiment [5], 0.05%; in experiment [6], 5.35%.
In the case of `CCCC(CCC(C)=O)[N+](=O)[O-]` (stereo unspecified), the growth inhibition in experiment [1] was -9.05%; in experiment [2] it was -3.15%; in experiment [3], -8.85%; in experiment [4], -14.2%; in experiment [5], 1%; in experiment [6], 12%.
Turning to `C[N+](C)(C)CC(=O)NN`, the growth inhibition in experiment [1] is 10.1%; in experiment [2] it was -0.8%; in experiment [3], -21.7%; in experiment [4], -17.6%; in experiment [5] it was -18%; in experiment [6], 38.6%.
Consider `Clc1cccc(NCNC2Nc3ccccc3N2)c1`, for which the growth inhibition was 39% in experiment [1]; 20% in experiment [2]; 6.6% in experiment [3]; -14.3% in experiment [4]; 18.1% in experiment [5]; 27.9% in experiment [6].
As for `Cc1ccc(CO)cc1C`, the growth inhibition was 4.75% in experiment [1]; -8.5% in experiment [2]; -2.2% in experiment [3]; -6.55% in experiment [4]; -1.35% in experiment [5]; -0.15% in experiment [6].
With `Cc1c2c(cc3c1[nH]c1ccccc13)C(c1ccc(F)cc1)=NCC2`, the growth inhibition in experiment [1] is -1.8%; in experiment [2], 5.55%; in experiment [3], 1.85%; in experiment [4], -51%; in experiment [5], -0.6%; in experiment [6] it was -2.45%.
Consider `Cn1ccnc1CCc1ccc(F)cc1F`, for which the growth inhibition is -37.2% in experiment [1]; -20.8% in experiment [2]; -2.75% in experiment [3]; -0.15% in experiment [4]; -2.2% in experiment [5]; -22.2% in experiment [6].
In the case of `CCCCNS(=O)(=O)c1cc(C(=O)O)cc(C(=O)O)c1`, the growth inhibition in experiment [1] was 2.55%; in experiment [2], -7%; in experiment [3], 4.25%; in experiment [4], -33.9%; in experiment [5], 2.75%; in experiment [6] it was -1.7%.
With `N#C/C(C(=O)NCc1ccccc1)=C(/N)N1CCCC1`, the growth inhibition is -4.95% in experiment [1]; -16.2% in experiment [2]; 0.25% in experiment [3]; -16.6% in experiment [4]; -5.3% in experiment [5]; -0.15% in experiment [6].
On to `CC1(C)CCC(C2=CC(=O)c3c(O)ccc(O)c3C2=O)O1` (stereo unspecified), for which the growth inhibition in experiment [1] was -8.25%; in experiment [2], -17.1%; in experiment [3], 10.5%; in experiment [4], 17.9%; in experiment [5], -12.6%; in experiment [6] it was -2.8%.
`Cc1csc2c1-n1cccc1C2=O`: the growth inhibition in experiment [1] was 5.5%; in experiment [2], 1%; in experiment [3], -17.8%; in experiment [4], 12.2%; in experiment [5], -19.4%; in experiment [6], 24.3%.
As for `Cc1cc(N=Nc2ccc(O)c3ncccc23)c2ccccc2n1`, the growth inhibition in experiment [1] was 9.5%; in experiment [2] it was 6.85%; in experiment [3], 22.8%; in experiment [4], -4.9%; in experiment [5], 18%; in experiment [6], 19.1%.
On to `CCOC(=O)/C(C#N)=C/c1ccc(Br)cc1`, for which the growth inhibition is 15.7% in experiment [1]; 0.8% in experiment [2]; 0.3% in experiment [3]; -4.25% in experiment [4]; 7.5% in experiment [5]; 21.3% in experiment [6].
Consider `Cc1ccc(-c2cc(C(=O)NN)c(C#N)c(=O)[nH]2)cc1`, for which the growth inhibition was 11.4% in experiment [1]; 0.55% in experiment [2]; -0.85% in experiment [3]; 15.1% in experiment [4]; -13.2% in experiment [5]; 26.1% in experiment [6].
In the case of `Cc1ccc2[nH]c3c(ncc4[nH]c5ccccc5c43)c2c1`, the growth inhibition in experiment [1] was 59.3%; in experiment [2], 44.1%; in experiment [3], 62.8%; in experiment [4], 52.1%; in experiment [5] it was 62.9%; in experiment [6], 62%.
For the compound `COc1cccc(CCC(=O)O)c1`, the growth inhibition was -11.7% in experiment [1]; -9.75% in experiment [2]; -21.6% in experiment [3]; 31% in experiment [4]; -1.45% in experiment [5]; 2.7% in experiment [6].
For the compound `N=C(N=C(C(Cl)(Cl)Cl)C(Cl)(Cl)Cl)N=C(C(Cl)(Cl)Cl)C(Cl)(Cl)Cl`, the growth inhibition in experiment [1] is 8.75%; in experiment [2], 15.3%; in experiment [3], 11.1%; in experiment [4], -8.55%; in experiment [5], -24.2%; in experiment [6] it was 19.6%.
